Values joined by “and” are separate entries in the source; they are usually repeats but may differ in a detail not shown here. Equal entries are not always repeated.
How the values were obtained:
Assay type in all cases: functional
Plasmodium falciparum [1] = experiment: GSK_TCMDC: Inhibition of Plasmodium falciparum 3D7 in whole red blood cells, using parasite LDH activity as an index of growth. Test compounds present at 2uM
Plasmodium falciparum [2] = experiment: GSK_TCMDC: Inhibition of Plasmodium falciparum Dd2 in whole red blood cells, using parasite LDH activity as an index of growth. Test compounds present at 2uM
HepG2 = experiment: GSK_TCMDC: Percent inhibition of human HepG2 cell line. Test compounds present at 10uM.

Structure (SMILES)	Inhibition (Plasmodium falciparum [1])	Inhibition (Plasmodium falciparum [2]) [%]	Inhibition (HepG2)
O=C(O)C(F)(F)F.O=S(=O)(NCCN1CCCC1)c1ccc(-c2ccc(CNCc3ccc(F)cc3)cc2)cc1F	82%	21	40%
O=C(/C=C/c1cccc(Br)c1)NCCCCCN1CCC(c2c[nH]c3ccccc23)CC1	100%	15	38%
Cc1noc(-c2ccccc2)c1NC(=O)NC1CCN(CCCCCNC(=O)/C=C/c2ccc(Cl)c(Cl)c2)CC1	93%	0	0%
COc1ccc(OCC(O)CN(Cc2ccccc2OC)C(=O)Nc2ccc(Br)cc2)cc1 (stereo unspecified)	97%	2	8%
O=C(NCC(NCCCNc1cc(=O)c2ccccc2[nH]1)c1cc(Br)cc(Br)c1)C1=CCCC1 (stereo unspecified)	96%	48	0%
Br.CC1(C)NC(N)=NC(=N)N1OCCCCCOc1ccccc1	95%	97	61%
O=C(Nc1cccc(Cl)c1)N(CCCn1ccnc1)Cc1csc(-c2ccc(CNCc3ccccc3)cc2)n1.O=C(O)C(F)(F)F	100%	45	11%
O=C(NCCN1Cc2ccccc2C1=O)c1ccc(Oc2ccc(C(=O)NCCN3Cc4ccccc4C3=O)cc2)cc1	99%	95	27%
Br.Clc1ccc(-c2nc(-c3ccncc3)c[nH]2)cc1Cl	96%	63	1%
FC(F)(F)c1cccc(CNCC2CCN(Cc3ccc4c(c3)OCO4)CC2)c1.O=C(O)C(F)(F)F	100%	19	21%
CC(C)(C)C(=O)Nc1ccccc1Oc1ccc(Cl)cc1	92%	96	54%
CCCCCCN(CCCCCC)CCCCNc1c2ccc(Cl)cc2nc2ccc(OC)cc12.Cl	100%	94	65%
CNC(=O)C1Cc2c([nH]c3c(C)cccc23)C2(N1)C(=O)Nc1ccc(OC(F)(F)F)cc12 (stereo unspecified)	100%	50	0%
CCCCCCNC(=O)C1Cc2c([nH]c3ccccc23)C2(CCN(CCc3ccccc3)CC2)N1 (stereo unspecified)	96%	34	41%
COc1ccc(NC(=O)CCNc2ccnc(NCCc3ccc(F)cc3)n2)cc1.O=C(O)C(F)(F)F	94%	5	4%
CN1CCC(N(Cc2ccc(-c3ccc(C(F)(F)F)cc3)cc2)C(=O)Cn2cc(Cc3cnn(C)c3)c(=O)nc2SCc2cccc(F)c2F)CC1.O=C(O)C(O)C(O)C(=O)O	88%	91	68%
O=C(Nc1cccc(-c2ccc(-c3nc4ccccc4[nH]3)cc2)c1)c1cnn2cccnc12	87%	1	9%
CCOc1cc(C(=O)NCc2cc(Cl)cc(Cl)c2)ccc1-c1nc2cc(Cl)ccc2[nH]1	100%	5	1%
Br.CC(C)(Cc1ccc(Cl)cc1)NCCCCCCNCCc1ccc(O)c(O)c1	90%	0	45%
COc1ccc2nccc([C@@H](O)CN3CCC(NCc4cc5cc([N+](=O)[O-])ccc5[nH]4)CC3)c2c1.O=C(O)C(=O)O	99%	57	29%
COc1cc2nc(Nc3ccc(C)cc3)nc(Nc3ccc(C)cc3)c2cc1OC.Cl	100%	100	99%

Structure (SMILES)	Inhibition (Plasmodium falciparum [1])	Inhibition (Plasmodium falciparum [2]) [%]	Inhibition (HepG2)
COc1ccccc1CCC(C)(C)NC(=O)CC(CCc1ccccc1)Nc1ccc(C#N)c2ccccc12 (stereo unspecified)	94%	65	6%
O=C(/C=C/c1ccc(Cl)c(Cl)c1)NC1CCN(CCNC(=O)c2cccc(Cl)c2)CC1.O=C(O)C(F)(F)F	100%	45	22%
O=C(NCCCCN1CCC(c2ccc3c(c2OCCO)CCCC3)CC1)c1sc(-c2ccc(C(F)(F)F)cc2)nc1CO	95%	20	37%
Cc1cccc(C(=O)NCCCN2CCC(NC(=O)/C=C/c3ccc(Cl)c(Cl)c3)CC2)c1.O=C(O)C(F)(F)F	98%	23	39%
COc1ccc(CCNCCCCCCNCCc2ccc(Cl)cc2)c(Cl)c1OC.Cl	100%	4	88%
Nc1nc(N)c2c(ccc3c2ccn3CCCCO)n1	93%	49	61%
COc1ccc(C(O)CNC(C)CCc2ccccc2)cc1C(F)(F)F.Cl (stereo unspecified)	99%	100	3%
Cc1[nH]c(C)c(-c2ccc(OCc3ccc(OC(F)(F)F)cc3)nc2)c(=O)c1Cl	98%	96	3%
Cc1c(CC(=O)N(C)C2CCN(CCCCCNC(=O)/C=C/c3ccc(Cl)c(Cl)c3)CC2)sc2ccc(Cl)cc12	95%	9	93%
N#Cc1cc(C(=O)Nc2ccccc2)c(N)nc1SCC(=O)Nc1ccc(Br)cc1	100%	66	11%
Cl.Cl.N=C(N)c1ccc(-c2cc(-c3cccc(C(=N)N)c3)on2)cc1	96%	45	7%
Cc1cc(=NN=Cc2ccc(Cl)cc2)c2ccccc2[nH]1	100%	87	5%
OC(CNc1ccnc(Nc2cccc(Cl)c2)n1)c1cccc(F)c1 (stereo unspecified)	90%	29	16%
COc1cccc(CN2CCCN(Cc3cccc(NC(=O)c4cc5ccccc5s4)c3)CC2)c1.O=C(O)C(F)(F)F	89%	16	17%
O=C(NCCCCN1CCN(c2cccc3c2CCCC3)CC1)c1ccc(NC(=O)c2ccc(Cl)cc2)cc1	100%	85	35%
O=C(NCCN1CCC(c2ncc(-c3ccccc3)o2)CC1)c1ccc(NC(=O)c2ccc(Cl)cc2)cc1	100%	80	32%
CC(C)CNC(=O)c1cncc(-c2ccc(CN3CCC(N4CCCC4)CC3)cc2)c1.O=C(O)C(F)(F)F	100%	42	25%
CC1CCC2(CC1)N=C(N)N=C(N)N2OCc1cc2ccccc2c2ccccc12 (stereo unspecified)	97%	41	27%
Cc1nc(C)n(CC(=O)Nc2cccc(-c3cccc(-c4nc5cc(C(F)(F)F)ccc5[nH]4)c3)c2)n1	100%	96	62%
O=C(/C=C/c1ccc(Cl)c(Cl)c1)NCCCCCN1CCCN(C(=S)Nc2ccc(Cl)cc2)CC1	86%	10	7%
CCc1nc(N)nc(N)c1-c1ccc(Cl)cc1 [PYRIMETHAMINE]	94% and 93%	0	71% and 66%

Structure (SMILES)	Inhibition (Plasmodium falciparum [1])	Inhibition (Plasmodium falciparum [2]) [%]	Inhibition (HepG2)
Cc1cc(NCc2ccc(F)cc2)nc2cc(O)ccc12	98%	85	14%
CCc1cccc2sc(N3CCN(C(=O)c4ccc([N+](=O)[O-])o4)CC3)nc12	97%	94	2%
COc1ccc2c(NN=Cc3ccc(N(C)C)cc3)ccnc2c1	100%	100	12%
COc1c(C2CCN(CCCCNC(=O)c3ccc(C)c(-c4ccc(C(F)(F)F)cc4)c3)CC2)ccc2c1CCCC2	86%	79	76%
CC1CN(Cc2ccccc2)CCN1c1ccc(NC(=O)c2cccs2)cc1.O=C(O)C(F)(F)F (stereo unspecified)	96%	96	0%
CCc1ccc(NC(=O)C=NNC(=N)N)cc1.O=S(=O)(O)O	100%	3	13%
O=C(Nc1cccc(CN2CCN(Cc3cccc(O)c3)CC2)c1)c1ccc(Cl)c(Cl)c1.O=C(O)C(F)(F)F	100%	35	28%
CN(C)CCOc1ccc2nc(-c3cccc(OCc4ccccc4)c3)[nH]c2c1C#N	100%	86	48%
Cc1cc(N[C@@H](CC(C)C)C(=O)NCCOc2ccccc2)nc(NCCc2ccc(F)cc2)n1.O=C(O)C(F)(F)F	95%	54	25%
CN(C)CCC1CCCc2ccc(NC(=O)Nc3ccc(-c4ccncc4)c4ccccc34)cc21.Cl (stereo unspecified)	89%	27	34%
COCCNCc1ccc(-c2ccc3c(Nc4ccc(F)cc4Cl)ccnc3c2)o1	100%	100	22%
COc1nc(Nc2cccc(C)c2)nc(OC)n1	94%	0	46%
CCN(CC)CCCC(C)Nc1c(-c2ccc(C)cc2)cnc2ccccc12 (stereo unspecified)	85%	65	8%
CN1CCN(c2cccc(NC(=O)c3ccc(-c4ccc(C#N)cc4)cc3)c2)CC1	84%	7	31%
Br.CC1(C)NC(N)=NC(=N)N1OCCCCCCOc1ccc(Cl)c2ccccc12	91%	94	62%
O=C(Nc1ccc(Cn2ncc(N3CCCNCC3)c(Cl)c2=O)cc1)Nc1ccc(-c2ccccc2)cc1	93%	41	12%
CCCN1CCc2c(sc3nc(SCC(=O)Nc4ccc(C)cc4)n(-c4ccc(C)cc4)c(=O)c23)C1	92%	71	0%
COc1cc(Cc2cnc(N)nc2N)cc(OC)c1OCCNC(=O)[C@@H](N)CCC(=O)O.Cl	96%	0	0%
COc1ccc(CNc2nc(NCCc3ccccc3)c3cc(OC)c(OC)cc3n2)cc1OC	100%	100	48%
O=S1(=O)NC2(CCN(CCc3ccc(Cl)cc3)CC2)Nc2cc(F)cc(F)c21	86%	5	7%

— ChEMBL document CHEMBL1157539, “Thousands of chemical starting points for antimalarial lead identification” (Nature, 2010)
